Screening results as filed in PubChem.
Luciferase inh: inhibitors of firefly (Photinus pyralis) luciferase. purified P. pyralis luciferase, luminescence, biochemical. Potency, µM (highest dose often 115 µM), most hits filed as inhibitors. actives 2.5% (n = 76,000). AID 1347043; also: nearly all actives have a fitted effect of over 65% in size
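Cell-free enzyme assay, 10nM P. pyralis luciferase, luciferin and ATP each at 10uM. Inhibition profiled over a 6-point titration, read as luminescence.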
NPR1 antag: antagonists of human natriuretic peptide receptor Npr1 | Potency, µM (titrated, usually from 46.3 µM), hits mostly inhibitors | AID 1347048 | actives 1.6% (n = 76,000) | P16066 | HEK293 hNpr1 GloSensor cGMP, ANP-stimulated luminescence; calls by dose curve; also: nearly all actives have a fitted effect of over 60% in size
Target sequence (P16066 whole entry, looked up): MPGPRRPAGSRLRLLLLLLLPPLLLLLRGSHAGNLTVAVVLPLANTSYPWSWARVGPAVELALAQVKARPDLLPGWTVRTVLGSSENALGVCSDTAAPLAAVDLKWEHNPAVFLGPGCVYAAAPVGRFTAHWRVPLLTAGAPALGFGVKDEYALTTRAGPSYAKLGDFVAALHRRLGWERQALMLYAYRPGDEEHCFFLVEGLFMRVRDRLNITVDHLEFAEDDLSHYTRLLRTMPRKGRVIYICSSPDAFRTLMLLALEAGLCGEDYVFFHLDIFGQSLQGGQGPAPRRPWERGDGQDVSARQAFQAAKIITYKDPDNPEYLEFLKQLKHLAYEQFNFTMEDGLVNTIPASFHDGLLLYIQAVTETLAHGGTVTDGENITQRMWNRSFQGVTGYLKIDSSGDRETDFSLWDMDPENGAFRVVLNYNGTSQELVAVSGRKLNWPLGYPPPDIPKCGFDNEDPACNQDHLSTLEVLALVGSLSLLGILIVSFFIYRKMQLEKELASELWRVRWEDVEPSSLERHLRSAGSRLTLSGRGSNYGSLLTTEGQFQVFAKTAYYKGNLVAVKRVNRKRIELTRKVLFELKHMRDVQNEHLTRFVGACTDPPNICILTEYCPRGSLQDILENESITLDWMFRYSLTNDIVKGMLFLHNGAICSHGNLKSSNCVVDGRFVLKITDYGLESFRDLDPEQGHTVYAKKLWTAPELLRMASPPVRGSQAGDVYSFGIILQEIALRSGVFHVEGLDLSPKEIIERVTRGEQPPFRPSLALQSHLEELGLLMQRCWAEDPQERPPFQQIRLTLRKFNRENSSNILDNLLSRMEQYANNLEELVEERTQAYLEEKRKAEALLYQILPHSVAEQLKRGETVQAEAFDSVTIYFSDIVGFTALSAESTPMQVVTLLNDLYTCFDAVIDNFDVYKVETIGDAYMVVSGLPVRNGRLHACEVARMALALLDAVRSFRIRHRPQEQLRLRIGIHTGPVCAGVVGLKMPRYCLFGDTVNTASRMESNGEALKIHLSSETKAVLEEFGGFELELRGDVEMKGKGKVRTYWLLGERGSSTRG
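Compound pre-incubated 30 min at room temperature on GloSensor-loaded HEK293 cells stably carrying hNpr1 and the pGS-40F cGMP biosensor. Stimulation uses hNppA at 0.1 nM final; luminescence is taken at baseline and 20 min post-agonist.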
3T3 cytotox: cytotoxic compounds in NIH 3T3 cells | actives 4.3% (n = 94,000) | Potency, µM (doses to about 96.7 µM), actives largely listed as inhibitors | NIH 3T3 viability, CellTiter-Glo ATP luminescence, 48-72 h; also: nearly all actives have a fitted effect of over 55% in size
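NIH 3T3 cells at 400 cells/well received 23 nL of compound by pintool and were incubated 48 or 72 h at 37 °C. Viability was read as ATP-coupled CellTiter-Glo luminescence.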
HEK cytotox: kills HEK 293 cells | Potency, µM (doses to about 115 µM), usual class: inhibitors | actives 6.6% (n = 94,000) | HEK 293 viability, ATP luminescence (CellTiter-Glo), 48-72 h; also: nearly all actives have a fitted effect of over 60% in size
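ATP-coupled CellTiter-Glo luminescence served as viability read-out, recorded 10 min after reagent addition at room temperature. HEK 293 cells, 250 cells/well, had been incubated with pintool-transferred compound for 48 or 72 hr at 37 degree Celsius.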
Large screens that a line does not name were inactive; ! = a repeat was not active. Rows were chosen to be rich in hits. Some 11% of all compounds tested hit in one or more screens of this group. Unless noted, calls follow the shape of the dose curve; as a rule, active = well fitted curve in the direction sought with a large enough effect; inconclusive = small, poorly fitted or top-dose-only effect, or another doubt; inactive = no such curve, though single readings can be large; an effect the other way counts as inactive or inconclusive.

COCCNc1ncccc1-c1noc([C@@H]2CCCN2CC(C)(C)C)n1	3T3 cytotox 50µM, HEK cytotox inconclusive
Cc1ccc2c(C)c(C(=O)N(C)Cc3noc4c3CCCC4)oc2c1	3T3 cytotox inconclusive, HEK cytotox 44.7µM
COCCNC(=O)C1(C)CCc2cnc(Nc3cccc(OC)c3)nc21 (centres undefined)	3T3 cytotox inconclusive, HEK cytotox inconclusive
Cc1n[nH]c(C)c1CNC(=O)C1CCN(C(=O)c2ncn3c2COC(c2ccc(F)cc2)C3)CC1 (centres undefined)	Luciferase inh 25µM
CCOC(=O)C1CCN(C(=O)C2CCCN(c3cnn(C)c(=O)c3)C2)CC1 (centres undefined)	none
O=C(NC1CC1)c1nc(-c2ccccc2)c2ccccn12	3T3 cytotox inconclusive, HEK cytotox 63.1µM
CCCC[S+](=O)([O-])N1C[C@@H](C(=O)OCC)[C@@H]2Oc3cc(OC)ccc3[C@@H]21	HEK cytotox inconclusive (no result: Luciferase inh, NPR1 antag)
O=C(Nc1cccc(C(F)(F)F)c1)O[C@@H]1CO[C@H]2[C@@H]1OC[C@@H]2NC(=S)Nc1ccc(Cl)cc1	3T3 cytotox inconclusive, HEK cytotox 45µM
CN(C)c1cccc(C(=O)NCC2CCN(c3cc(-c4ccccc4)[nH]n3)CC2)c1	Luciferase inh 15.8µM, 3T3 cytotox inconclusive, HEK cytotox inconclusive
COc1ccc(-c2cn3cc(C(=O)NCc4ccccc4)nc3s2)cc1	none (no result: Luciferase inh, NPR1 antag)
CCc1ccc(NC(=O)c2ccc(CN3C(=O)NC4(CCOCC4)C3=O)cc2)cc1	Luciferase inh 13µM, NPR1 antag inconclusive, 3T3 cytotox inconclusive, HEK cytotox inconclusive
COCCNc1ncc(-c2ccncc2)c2c1OCC2	3T3 cytotox inconclusive
CC1(CCCCN2CCOCC2)COc2ccc(C(=O)Nc3ccc(Cl)cc3)cc2N1 (centres undefined)	Luciferase inh inconclusive, 3T3 cytotox inconclusive, HEK cytotox 50.1µM
CCOC(=O)C1CCN(C(=O)C2CCCN(Cc3cccc(-c4ccsc4)c3)C2)CC1 (centres undefined)	3T3 cytotox inconclusive, HEK cytotox 35.5µM (no result: Luciferase inh, NPR1 antag)
Cc1noc(C)c1NC(=O)N1CCC(c2n[nH]c(=O)n2-c2ccccc2)CC1	none
O=C(c1ccccc1F)N1CCCN(c2ccc3nnc(C4CC4)n3n2)CC1	none (no result: Luciferase inh, NPR1 antag)
O=C(NC[C@H]1O[C@@H](CC(=O)N2CCc3ccccc32)[C@H](O)[C@@H]1O)Nc1cccc(F)c1	Luciferase inh inconclusive, 3T3 cytotox inconclusive
O=C(c1ccccc1F)N1CCCC(Cc2nc(C3CCOCC3)no2)C1 (centres undefined)	none
COCC(=O)NC[C@H]1Cn2c(-c3ccc(Cl)cc3)cnc2CO1	3T3 cytotox inconclusive
CCc1nc2c(c(-c3ccc(O)cc3)n1)CN(Cc1ccccc1OC)CC2	3T3 cytotox inconclusive, HEK cytotox 44.7µM
CNC(=O)CCn1ncc2cc(OCc3ccccc3-c3cc(F)ccc3C)ccc21	Luciferase inh inconclusive, 3T3 cytotox 79µM, HEK cytotox 63µM
COc1cccc(-c2cn3cc(C(=O)NCCCc4ccccc4)nc3s2)c1	3T3 cytotox 35.5µM, HEK cytotox inconclusive (no result: Luciferase inh, NPR1 antag)
COc1ccc(C(=O)N[C@H]2C[C@@H](c3nc(-c4ccccc4)no3)N(C)C2)cc1	3T3 cytotox inconclusive, HEK cytotox inconclusive
COc1ccccc1-c1cc(C(=O)NCC(F)(F)F)nn2cnnc12	none (no result: Luciferase inh, NPR1 antag)
c1ccc(Nc2cc3c(cn2)CN(Cc2ncc[nH]2)CCN3)cc1	Luciferase inh 18µM, 3T3 cytotox inconclusive, HEK cytotox inconclusive
O=C(CC1CCCC1)N1CCC2(CC1)CC(N(Cc1ccc(F)cc1)C1CC1)CCO2 (centres undefined)	3T3 cytotox inconclusive, HEK cytotox 45µM
COc1ccc(C(=O)N[C@@H]2CCC[C@@H]2C(=O)NC(C)C)cc1	none
CC(C)(C#N)c1ccc(-c2cc(CO)ccn2)cc1	Luciferase inh 32µM, 3T3 cytotox inconclusive, HEK cytotox inconclusive
O=C(O)C1CCc2sc(C(=O)N3CCCC3)cc2C1 (centres undefined)	3T3 cytotox inconclusive
CN(CCc1ccccn1)C(=O)c1ccc(N2CC3CC(C2)[C@H]2CCCC(=O)N2C3)nc1 (some centres undefined)	none
COCCNC(=O)[C@@H]1Cc2cn(Cc3nccn3C)c3cccc(c23)[C@H](CC(C)C)N1	HEK cytotox 39.8µM
CN1C[C@@H](NC(=O)c2ccccn2)C[C@H]1c1nc(-c2ccc(OC(F)(F)F)cc2)no1	3T3 cytotox inconclusive, HEK cytotox 79.4µM
CCC(C)NC(=O)C1CCCN1c1nccc(Nc2ccccc2F)n1 (centres undefined)	HEK cytotox inconclusive (no result: Luciferase inh, NPR1 antag)
Cc1ccc(C)c(Cn2ccn3nc(-c4ccc(F)cc4)c(CO)c3c2=O)c1	NPR1 antag inconclusive, 3T3 cytotox inconclusive, HEK cytotox 35µM
O=C(c1ccc(Cl)cc1)N1CCN(CCCn2nc3n(c2=O)CCCC3)CC1	none (no result: Luciferase inh, NPR1 antag)
COC(=O)NC1CCCN(Cc2cccc(-c3ccc(C)c(Cl)c3)c2)C1 (centres undefined)	3T3 cytotox inconclusive, HEK cytotox 45µM (no result: Luciferase inh, NPR1 antag)
COc1ccc(NC(=O)O[C@@H]2CO[C@H]3[C@@H]2OC[C@@H]3Nc2nccc(-c3cccc(F)c3)n2)cc1	3T3 cytotox inconclusive
O=C(C1CCC1)N1CCC2(CC1)CC(Cc1nc(C3CC3)no1)CCO2 (centres undefined)	3T3 cytotox inconclusive, HEK cytotox inconclusive
COc1cccc(-c2nnnn2[C@H]2CO[C@H]3[C@@H]2OC[C@@H]3NS(=O)(=O)c2ccccc2C#N)c1	none
C=CCOc1c(OC)ccc2c1CN(CC)C(=O)CCN2CC(O)COc1ccc(OC)cc1 (centres undefined)	3T3 cytotox inconclusive, HEK cytotox 40µM (no result: Luciferase inh, NPR1 antag)
CC(=O)N1CCC(C(=O)N2CCC(N3Cc4ccccc4C3=O)CC2)CC1	none (no result: Luciferase inh, NPR1 antag)
CNC(=O)c1cc(C2CC2)nc2c1c(C1CCN(C(C)=O)C1)nn2C (centres undefined)	none (no result: Luciferase inh, NPR1 antag)
O=C(NCc1ccc2c(c1)OCO2)C1CCc2sc(C(=O)N3CCCCCC3)cc2C1 (centres undefined)	NPR1 antag 22.4µM, 3T3 cytotox inconclusive, HEK cytotox inconclusive
CN(Cc1ccccc1)C(=O)C[C@@H]1CCNC[C@@H]1Cc1cc(COc2ccccc2)on1	3T3 cytotox 28µM, HEK cytotox 50µM
O=C1CC(c2ccccc2)N(C(=O)CNC(=O)c2n[nH]c3ccccc23)CCCCCN1 (centres undefined)	Luciferase inh 25µM
O=C(Cn1cccc1-c1nc(-c2ccc(F)cc2)no1)NCCC1=CCCCC1	HEK cytotox inconclusive
Cn1cc(CNC(=O)C2CCN(c3nc(-c4ccccc4)nc4c3CCC4)CC2)cn1	none
CC(C)(C)CC(=O)N1CCC(N2C(=O)CCC2C(=O)NCc2ccccc2)CC1 (centres undefined)	HEK cytotox inconclusive
Cc1ccc(-c2cccc(CN3CCCC3C(=O)NC3CCCCC3)c2)cc1Cl (centres undefined)	none (no result: Luciferase inh, NPR1 antag)
CO[C@H]1C(=O)N(C2CCN(C(=O)COc3ccccc3)CC2)[C@H]1c1ccncc1	none (no result: Luciferase inh, NPR1 antag)
COc1ccccc1Nc1ccnc(N2CCC(NC(=O)c3ccccc3)CC2)n1	HEK cytotox inconclusive (no result: Luciferase inh, NPR1 antag)
